Screening data as filed in PubChem BioAssay.
The list is not random: actives were taken first. Their share in the collection is about 4%.
TWEAK Fn14 block – TWEAK-Fn14 signaling inhibition. TWEAK-stimulated Fn14 reporter cells, luciferase luminescence, 8 h. AID 1159606. inhibition, % at 10 µM. 360,000 compounds, 2% hits; in the data active means inhibition above about 50%
Peg3 prom inh-1 – inhibitors of Peg3 promoter | HeLa PEG-Prom luciferase reporter, luminescence, overnight | inhibition, % at 20 µM | 360,000 compounds, 1.7% hits;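 active means inhibition of at least 50% at 20 µM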
HIF-2a block – HIF-2a inhibition | 786-0 RCC cells HIF-2a reporter, luciferase luminescence, overnight | inhibition, % at 18.8 µM | 360,000 compounds, 0.72% hits | AID 624352;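 active means inhibition of the luminescence signal of 40% or more relative to plate controls, in a single-dose primary screen at 18.75 µM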
TROY signal inh – blocks TROY-dependent signaling in reporter cells; Q293 LMP1-TROYcd NF-kB luciferase reporter, 4 h; inhibition, % at 10 µM; 360,000 compounds, 0.98% hits;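 active means compounds whose plate-normalised and pattern-corrected inhibition of the luciferase reporter signal at the single screening dose is 50% or more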
KKLEB tox – CF airway cell cytotoxicity counter-screen; KKLEB CF airway cells viability, ATPlite luminescence, overnight; hits give low values; cells stimulated with P. aeruginosa culture filtrate; activity change (cytotoxicity), % at 5 µM; 360,000 compounds, 0.36% hits; AID 602141;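 active means corrected activity change at or below -50% at 5 µM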
CF NFkB block – inhibitors of cystic fibrosis induced NF-kB; 360,000 compounds, 0.86% hits; KKLEB NF-kB-GFP reporter, PAF-induced, GFP fluorescence overnight; inhibition, % at 5 µM;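 active means at least 50% inhibition at 5 µM, scaled per plate between neutral and stimulator controls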;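 further: PAF is a Pseudomonas aeruginosa culture filtrate used as stimulus; plate controls were PAF-stimulated DMSO wells for no effect and unstimulated DMSO wells for full effect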
Peg3 prom inh-2 – confirmation of Peg3 promoter inhibitors. HeLa PEG-Prom luciferase reporter, luminescence, overnight. 1,300 compounds, 84% hits. AID 602417. inhibition, % at 20 µM. shares compounds with Peg3 prom inh-1;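 active means at 20 µM dose, 40% or more inhibition averaged across four replicates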
The depositor's hits bear a star; . = not tested or not shown; ! = not confirmed by another sample.

SMILES | TWEAK Fn14 block | Peg3 prom inh-1 | HIF-2a block | TROY signal inh | KKLEB tox | CF NFkB block | Peg3 prom inh-2
Cc1ccc(C(C)C)c(OCC(=O)NC(=S)Nc2ccccc2N2CCOCC2)c1 | -1.7 | 13.2 | 10.0 | 9.0 | -7.7 | 45.2 | .
Cc1ccc(NC(=O)C2(C)CCN2C2Cc3ccccc3C2)cc1 (configuration not stated) | -4.9 | 10.2 | 5.1 | 15.0 | 5.8 | -13.8 | .
CCCCn1c(C)nc2cc(S(=O)(=O)N3CCOCC3)ccc21 | 13.6 | 1.2 | 11.1 | 5.3 | -10.5 | 24.4 | .
CCOc1ccc2c(ccc(/C=C/c3cc(C)c4cccnc4c3O)[n+]2C)c1 | 4.7 | 100.8* | 25.7 | 4.3 | -5.1 | 43.0 | 84.1*
COc1cc(NC(=O)c2nccn2C)cc(C(=O)Nc2cccc(C(F)(F)F)c2)c1 | -22.5 | 53.3*! | -24.2 | -29.6 | -6.6 | 8.1 | 33.2
CCCc1ccc(S(=O)(=O)N2CCN(C(C)C(=O)NC3CCCC3)CC2)cc1 (configuration not stated) | 3.1 | 3.8 | 14.8 | 14.5 | -10.2 | 17.9 | .
O=C(Nc1ncccc1Cl)c1cc2ccccc2o1 | 0.7 | -388.1 | -201.2 | -31.4 | 16.0 | -22.6 | .
O=C(CCC(=O)N1CCN(S(=O)(=O)c2ccccc2Cl)CC1)c1ccccc1 | 0.4 | 0.1 | 3.6 | -0.8 | 10.4 | 2.6 | .
CC(=O)Nc1cccc(-c2ccnc3c2CC(C)(C(=O)NCc2cccs2)O3)c1 (configuration not stated) | 6.2 | 10.9 | 18.6 | 16.7 | -13.7 | 0.0 | .
COc1cc(-c2cc(C(=O)Nc3ccc(C)c(S(=O)(=O)N4CCOCC4)c3)c3ccccc3n2)cc(OC)c1OC | 3.3 | 52.5* | 1.7 | 3.5 | -26.2 | 34.4 | 37.5
Cc1ccccc1CNC(=O)C(=O)NCC1CCCN1S(=O)(=O)c1cccs1 (configuration not stated) | 12.5 | 14.0 | 10.9 | 5.7 | -10.6 | 12.2 | .
COc1cc2c(cc1OC)C(SC)=NC1(CCCC1)C2 | 12.0 | 64.3* | 37.2 | -9.8 | -0.3 | 5.7 | -29.9
CCN(CCO)c1ccc(N=Nc2cc(C)[nH]n2)cc1 | 90.6* | 72.3* | 55.2* | 69.0* | -13.9 | 0.6 | 55.8*
CCC(=O)Nc1cccc(C2=NOC3(C2)C[C@@H](C(N)=O)N(C(=O)C(c2ccccc2)c2ccccc2)C3)c1 (some centres not stated) | 7.7 | 1.1 | -3.0 | 0.4 | 1.6 | -5.1 | .
COc1ccc(C2c3ccc4ccccc4c3Oc3ncn(CCO)c(=N)c32)cc1OC (configuration not stated) | -21.4 | 59.8* | 10.7 | 15.3 | -4.9 | 39.1 | 81.9*
CCC(=O)N1CCC(C)(C(=O)Nc2nccc3ccccc23)C1 (configuration not stated) | -17.4 | -10.8 | 15.8 | -5.2 | 3.7 | -2.7 | .
COc1ccccc1NC(=O)C1CC(C)OC1=O (configuration not stated) | 4.4 | 0.7 | -5.9 | -30.6 | 3.5 | 14.8 | .
CCOC(=O)c1cnc2c(cnn2C)c1NCCCN(C)C | -15.2 | 62.0* | 0.5 | -3.7 | -0.3 | -17.3 | 55.8*
O=C(c1cccc(-n2cccc2)c1)N1CCN(S(=O)(=O)c2ccccc2Br)CC1 | 4.2 | 8.7 | -3.5 | 1.8 | -11.5 | 38.1 | .
COc1ccc(-c2sc(Nc3ccccc3)n[n+]2-c2ccccc2)cc1Br | -10.6 | -10.3 | -175.4 | 11.3 | 3.1 | 13.7 | .
Cc1cccc(C(=O)NCCN2CCN(c3ccccc3)CC2)c1 | -6.7 | 18.9 | 13.2 | -6.3 | 4.4 | -12.1 | .
COc1ccc(NC(=O)CSc2nc(-c3ccc(C)cc3)cc(C(F)(F)F)c2C#N)cc1 | -24.5 | 9.9 | 6.1 | -2.9 | -24.6 | -3.7 | .
Cc1ccc(S(=O)(=O)CCSC(=N)N)cc1 | 20.1 | 54.7* | -3.8 | -9.9 | -6.2 | 1.6 | 47.4*
COC1CC(C)C(OC)c2cc(O)cc(c2O)NC(=O)C(C)=CC=CC(C)C(OC(N)=O)C(C)=CC(C)C1OC (configuration not stated) | 33.6 | 57.4* | 28.7 | 0.6 | 2.1 | 39.6 | 48.1*
Cc1ccc(OCC(=O)c2cc(C)n(-c3ccccc3)c2C)c([N+](=O)[O-])n1 | 85.0* | 79.6* | 84.5* | 58.5* | 3.4 | 21.5 | 79.9*
SMILES | TWEAK Fn14 block | Peg3 prom inh-1 | HIF-2a block | TROY signal inh | KKLEB tox | CF NFkB block | Peg3 prom inh-2
CCc1ccccc1N(CC)C(=O)C1CCN(c2ncnc3c2nc2n3CCCCC2)CC1 | -13.1 | 56.0* | 24.4 | 9.7 | -20.1 | 30.5 | 36.6
COc1ccccc1NC(=O)c1sc2ncn(Cc3cccc(C)c3)c(=O)c2c1C | -56.0 | 12.9 | 7.7 | 12.5 | -24.3 | 10.3 | .
CCCN1C/C(=C/c2cccc([N+](=O)[O-])c2)C(=O)/C(=C/c2cccc([N+](=O)[O-])c2)C1 | 7.4 | 110.6* | 26.1 | 1.9 | -88.4* | 94.9* | 70.6*
CCOC(=O)N1CCN(C(=O)CSc2nc3nc(C)cc(C)n3n2)CC1 | 5.8 | 13.9 | 14.3 | -17.9 | 22.2 | -11.7 | .
Cc1ccc(S(=O)(=O)Nc2ccccc2C(N)=O)cc1 | -9.3 | 6.1 | 2.5 | -3.3 | -5.3 | 3.7 | .
CC(C)N(C(=O)[C@H]1C[C@H](CC(=O)NCC23CC4CC(CC(C4)C2)C3)C(=O)N2CCc3c([nH]c4ccc(Cl)cc34)[C@]12C)C(C)C | 54.4* | 62.6* | -17.2 | 39.5 | -2.9 | 39.3 | 42.6*
CC(=O)NC(c1ccccc1)c1cc([N+](=O)[O-])c2cccnc2c1O (configuration not stated) | 36.1 | 61.0* | 21.3 | 18.9 | -1.3 | 16.6 | 63.5*
CC(C)CN(C(=O)COC(=O)/C=C/c1ccc(Cl)c(Cl)c1)c1c(N)n(Cc2ccccc2)c(=O)[nH]c1=O | 18.5 | 88.7* | 16.6 | -14.1 | -25.7 | 27.2 | 43.8*
CC(=O)c1cccc(NC(=O)c2cccc3c(-c4cccnc4)coc23)c1 | 58.0* | 66.2* | -62.2 | 33.6 | -0.5 | -34.4 | 60.6*
O=C(COC(=O)c1ccc(F)c(S(=O)(=O)N2CCOCC2)c1)NCCc1ccc(F)cc1 | -15.2 | -5.3 | 0.5 | 16.6 | 17.3 | 10.4 | .
CCN1CCN(CCNC(=O)c2ccc(/C=C3\Sc4ccccc4N(Cc4ccccc4F)C3=O)cc2)CC1 | -66.2 | 108.9* | -2.9 | 65.0* | -29.7 | -5.5 | 99.4*
COc1ccc(C23CC4CC(CC(C4)C2)C3)cc1C(=O)NCCN(C)C | 0.6 | 50.8* | 17.7 | -26.2 | -7.3 | 6.7 | 75.3*
CC(=O)NC(c1ccc(C)cc1)c1cc(Cl)c2cccnc2c1O (configuration not stated) | 12.1 | 65.3* | 25.6 | 17.6 | 2.7 | -13.3 | 56.4*
O=c1[nH][nH]c2c1[C@@H](c1ccc(F)cc1)O[C@H](CCc1ccccc1)C2 | 24.1 | . | -8.9 | 1.4 | . | . | .
C=CCC[C@@H](Cc1ccc(F)cc1)C(=O)OC[C@@H](Cc1c[nH]c2ccccc12)NC(=O)[C@H](CC=C)CC(=O)N[C@H](CO)Cc1ccccc1 | -3.5 | 51.7* | -7.6 | 27.5 | -25.0 | 42.2 | 38.0
